# Several values for one entry are separate records, joined by “and”; a condition that tells them apart may be missing. Identical values can stand only once. In all, about 410,000 compounds went through this assay and about 5,100 (1.2%) were called active. Inconclusive results (about 8%) are left out. Calls follow the shape of the full dose curve; tested in HEK293T cells. This excerpt belongs to a sample that is enriched for actives.
# Assay: High Throughput Screening for Foot and Mouth Disease Virus Antivirals; also: read-out not given here; nearly all actives have a fitted effect of over 45% in size
# Conditions: FMDV antiviral cell-based qHTS; series mostly up to 57.9 µM; activity change, negative = inhibition: at the top concentration
# % is scaled to controls: 0 for no effect and ±100 for the full control effect; potency is read from the fitted curve at half-maximal effect.
Structure (SMILES),"activity change, negative = inhibition",Potency
CCCC1OC23CCCCC2C(C#N)(C#N)C1(C#N)C(=N)O3 (stereo unspecified),–,20 µM (active)
Cc1ccc(C(=O)Nc2ccc(OCc3cc(=O)n4c(C)csc4n3)cc2)cc1,-2.45% (inactive),–
Cc1nc2cc(NC(=O)[C@@H]3C[C@@H](Sc4ccccn4)CN3Cc3ccccc3C)ccc2s1,-2.38% (inactive),–
Cc1ccc(OCC(=O)Nc2ccc(N3CCN(C(=O)c4ccco4)CC3)cc2)c(C)c1,–,15.8 µM (active)
CCOc1ccc(NC(=O)C(C)N2C(=O)c3ccccc3C2=O)cc1 (stereo unspecified),-20.8% (inactive),–
CCOC(=O)c1cc2c(=O)n3ccccc3nc2n(CC2CCCO2)c1=NC(=O)c1ccccc1F (stereo unspecified),26.9% (inactive),–
COc1cccc(C(=O)NC(=O)Nc2nc(C)cc(C(F)(F)F)n2)c1,-4.85% (inactive),–
CCOC(=O)c1c(-c2ccc(OC)cc2)oc2ccc(OCc3ccc(C(=O)OC)cc3)cc12,-24.4% (inactive),–
CCc1nc2cc(C(=O)NCC3CCS(=O)(=O)C3)cc(NC(=O)c3ccccc3OC)c2n1C (stereo unspecified),-9.72% (inactive),–
CCCN(C/C=C\I)[C@@H]1CCc2cccc(O)c2C1,-10.2% (inactive),–
CN[C@@H]1[C@H](O[C@H]2[C@H](O[C@H]3[C@H](O)[C@@H](O)[C@H](N=C(N)N)[C@@H](O)[C@@H]3N=C(N)N)O[C@@H](C)[C@]2(O)CO)O[C@@H](CO)[C@H](O)[C@H]1O,3.92% (inactive),–
CC1CCCCC1NC(=O)c1cc(=O)[nH]c2ccccc12 (stereo unspecified),5.79% (inactive),–
CCn1cc(C(=O)N2CCN(c3cc(C)ccc3C)CC2)c(=O)c2cc(S(=O)(=O)N(C)C3CCCCC3)ccc21,-12.4% (inactive),–
CC1=CC(C)(C)Nc2ccc(OC(=O)CN3C(=O)C4CCCCC4C3=O)cc21 (stereo unspecified),–,20 µM (active)
COCCn1c(=O)c(-c2cccs2)nc2cnc(N3CCN(C)CC3)nc21,-1.14% (inactive),–
Cc1cccc(NC(=O)c2nc(S(=O)(=O)Cc3ccccc3)ncc2Cl)c1,–,10 µM (active)
CC(=O)N1CCCc2cc(S(=O)(=O)N3CCCC(C(=O)N4CCN(c5cccc(Cl)c5)CC4)C3)ccc21 (stereo unspecified),–,17.8 µM (active) and 12.6 µM (active)
CCC(=O)Nc1ccc2nc(SCC(=O)N3CCc4ccccc43)sc2c1,-19.9% (inactive),–
CS(=O)(=O)Nc1cccc(-c2cncnc2Nc2ccccc2)c1,-6.46% (inactive),–
Cc1ccc(NC(=O)CSc2nc3c([nH]c4ccccc43)c(=O)n2-c2ccccc2)c(C)c1,-23.2% (inactive),–
Cc1ccc(OCCC(=O)OCC(=O)N2c3ccccc3NC(=O)C2(C)C)cc1,-21.8% (inactive),–
CC(=O)c1ccc(NC(=O)CCc2nc(-c3ccc(C)cc3)no2)cc1,-17.7% (inactive),–
Cc1cnc(CNc2ncncc2-c2ccccc2Cl)cn1,-16.2% (inactive),–
Cc1ccc(S(=O)(=O)N2CCCc3cc(NS(=O)(=O)c4cc(C)ccc4C)ccc32)cc1,38.1% (inactive),–

Structure (SMILES),"activity change, negative = inhibition",Potency
Cc1ccc(/C(=C/CN2CCCC2)c2ccccn2)cc1,1.29% (inactive),–
C=CC(C1=CC(=O)C=CC1=O)c1ccc(O)cc1 (stereo unspecified),-1.66% (inactive),–
COc1ccc(-c2[nH]c3c(c2-c2c(-n4cccc4)n(C)c(=O)n(C)c2=O)c(=O)n(C)c(=O)n3C)cc1,-8.33% (inactive),–
Cc1cc(C)cc(-n2c(SCC(=O)NCC3CCCO3)nc3c([nH]c4ccccc43)c2=O)c1 (stereo unspecified),0.888% (inactive),–
COCCNc1ccnc(-c2cccc(NS(C)(=O)=O)c2)n1,8.19% (inactive),–
COc1ccc(C(=O)Nc2ccc(-n3nncc3-c3ccccc3)cc2)cc1OC,0% (inactive),–
O=C1NS(=O)(=O)c2ccccc21,-10% (inactive),–
COc1ccc(Nc2ncnc3ccc(Br)cc23)c(OC)c1,–,3.98 µM (active)
CCCCC/C=C\C/C=C\C/C=C\C=C\[C@H](CCCC(=O)O)OO,-15.4% [at 0.463 µM] (inactive),–
COc1ccccc1C(=O)Nc1c(C(=O)Nc2ccc(C)cc2)oc2ccccc12,-7.71% (inactive),–
O=C(CSc1nc(Nc2ccccc2)nc(N2CCOCC2)n1)Nc1cc(Cl)ccc1O,–,39.8 µM (active)
Cc1[nH]c2c(C(=O)NCC3Cc4cccc(-c5cccnc5)c4O3)cccc2c1C (stereo unspecified),12.1% (inactive),–
Cc1cccc(N2CCN(C(=O)c3ccc4c(c3)CCN4S(=O)(=O)c3ccccc3)CC2)c1C,-17.5% (inactive),–
O=C1/C(=C\c2cccnc2)CN(Cc2ccccc2)C/C1=C\c1cccnc1,–,6.31 µM (active)
COc1cccc(-c2nc3ccc(N4CCN(C)CC4)cc3[nH]2)c1,–,14.1 µM (active)
N#CCCn1cnc2ccccc21,-16% (inactive),–
O=S(=O)(NCCc1nnc2ccc(SCc3ccc(Cl)cc3Cl)nn12)c1ccccc1,-15.5% (inactive),–
COc1ccc(NC(C)=O)cc1NC(=O)CN1CCN(C2c3ccccc3-c3ccccc32)CC1,–,31.6 µM (active)
Fc1ccc2[nH]c3c(N4CCN(Cc5ccc6c(c5)OCO6)CC4)ncnc3c2c1,–,6.31 µM (active)
C/C=C1\C2C=C(C)CC1(N)c1ccc(=O)[nH]c1C2 (stereo unspecified),6.47% [at 97.4 µM] (inactive),–
O=C(NCc1ccc(F)cc1)C1CCN(C(=O)Nc2ccc(F)cc2)CC1,-17% (inactive),–
O=C(CSc1ccccc1F)NC1CCS(=O)(=O)C1 (stereo unspecified),2.56% (inactive),–
COc1ccccc1/C=C/C(=O)OCC(=O)NC1CCCCCC1,0.416% (inactive),–
CCN(C(=O)CSc1nnnn1-c1ccccc1OC)C1CCS(=O)(=O)C1 (stereo unspecified),17.3% (inactive),–

Structure (SMILES),"activity change, negative = inhibition",Potency
O=C(c1ccc2c(c1)N(Cc1ccc(Cl)cc1)C(=O)c1ccccc1S2(=O)=O)N1CCCCC1,-18.2% (inactive),–
Cc1ccc(N2CCN(C(=O)c3cccs3)CC2)c(C)c1,-20.8% (inactive),–
CN(Cc1ccco1)c1cc(-c2ccccc2C(F)(F)F)ncn1,15.7% (inactive),–
CCN(CC)CCOC(=O)c1cc2cc(COC)ccc2o1,-7.56% (inactive),–
CCc1nc2c(OCc3ccc(Cl)cc3Cl)cccn2c1N(C)C(=O)C(C)C,–,31.6 µM (active)
Cc1ccc(-c2nn(CC(C)(C)C)c3ncnc(N)c23)cc1,-19.5% (inactive),–
NS(=O)(=O)c1ccc(NC(=O)COC(=O)C2(c3ccc(F)cc3)CCCC2)cc1,–,17.8 µM (active)
COc1ccccc1-c1cc(C(F)(F)F)nc(S(=O)(=O)CCCC(=O)Nc2cc(C)ccc2O)n1,-17.4% (inactive),–
O=C1CC(c2nnc(Cc3ccc(Cl)cc3)o2)CN1c1ccccc1 (stereo unspecified),1.46% (inactive),–
CC(c1cccnc1)N(CCN(C)C)C(=O)Nc1ccc(Cl)c(Cl)c1 (stereo unspecified),-16.7% (inactive),–
O=C(COc1ccc2ccc(=O)oc2c1)NCC(O)c1ccccc1 (stereo unspecified),-9.08% (inactive),–
COc1ccccc1C(=O)Nc1c(C(=O)N(C)Cc2ccccc2)sc2nc(C)c(Cl)c(C)c12,-23% (inactive),–
CC1CCCN(Cc2nc3c(c(=O)n(C)c(=O)n3C)n2CC(=O)c2ccccc2)C1 (stereo unspecified),0% (inactive),–
O=C(Nc1cc(-c2nc3ccccc3o2)ccc1Cl)c1cc([N+](=O)[O-])ccc1N1CCOCC1,11.7% (inactive),–
CCOc1ccccc1-n1c(SCC(=O)NCc2ccco2)nnc1-c1ccncc1,33% (inactive),–
c1cncc(-c2nc(N3CCNCC3)c3ccccc3n2)c1,-4.3% (inactive),–
COc1cc2c(cc1OC)[C@@H]1C(=O)c3ccc(O)c(CC=C(C)C)c3OC1CO2 (stereo partly specified),-14.3% (inactive),–
COc1ccc(-c2noc(-c3ccc(N4CCN(c5ccccc5)CC4)c([N+](=O)[O-])c3)n2)cc1OC,-12.9% (inactive),–
O=C1c2ccccc2C(=O)N1CCC#Cc1ccc2cc(C3(O)CCCCC3)oc(=O)c2c1,–,39.8 µM (active)
CCN(CC)CCCC(C)n1c2nc(=O)[nH]c(=O)c-2nc2cc(Cl)ccc21 (stereo unspecified),–,11.2 µM (active)
Fc1ccc(OCc2nn3c(Cn4nnc5ccccc54)nnc3s2)cc1,-6.75% (inactive),–
COc1ccccc1Nc1cc(C(=O)NCCCN(C)C2CCCCC2)c2ccccc2n1,-28.5% (inactive),–
Cc1cc(C)n2nc(C(=O)Nc3cccc(S(=O)(=O)N4CCOCC4)c3)nc2n1,-6.23% (inactive),–
Cn1nnnc1SCCCNCc1cccc(OCc2ccc(Cl)cc2)c1,-12.9% (inactive),–

Structure (SMILES),"activity change, negative = inhibition",Potency
CCn1c2ccccc2c2cc(NC(=O)COc3ccc(C)cc3C)ccc21,-14.4% (inactive),–
Cc1ccc(S(=O)(=O)c2nc(-c3ccco3)oc2SCC(=O)Nc2ccc(F)cc2)cc1,15.1% (inactive),–
Cc1cc(C(=O)CSc2nc(N)cc(=O)[nH]2)c(C)n1CCc1ccc(Cl)cc1,–,22.4 µM (active)
CCC(C)C(=O)O[C@@H]1C[C@@]2(C)C(c3ccoc3)OC(=O)CC23OC2(C)O[C@@]14[C@@]1(C)C(CC(=O)OC)C5(C)CC1(O)C(O)(C5OC(=O)C1(C)OC1C)C(OC(C)=O)[C@@]34O2 (stereo partly specified),-13.6% (inactive),–
COCCCNC(=O)c1ccc(NC(=O)c2nsc3ccccc23)cc1,22.2% (inactive),–
CCCS(=O)(=O)NCc1c(C)ncc2c1CCN(C(=O)c1ccc(F)c(F)c1)C2,-9.08% (inactive),–
CCCCNS(=O)(=O)CCNCc1ccccc1OC,-3.68% (inactive),–
N#CC1=C(N)Oc2cc(O)ccc2C1C1CCCCC1 (stereo unspecified),-23.5% (inactive),–
CN1CCN(c2ncncc2-c2ccc(C(=O)N(C)C)cc2)CC1,2.84% (inactive),–
c1ccc(-c2cnc(CN3CCN(c4ccccc4)CC3)o2)cc1,7.04% (inactive),–
Cc1nc(/N=C(\N)NC(=O)NC2CCCCC2)nc2ccccc12,–,31.6 µM (active)
CSc1ccc(C2C(C(=O)Nc3ccccc3)=C(C)Nc3nc4ccccc4n32)cc1 (stereo unspecified),-22% (inactive),–
CC(=O)N1CCCc2cc(S(=O)(=O)N3CCC(C(=O)NC4CCCCC4)CC3)ccc21,-3.68% (inactive),–
CCOC(=O)c1c(C)[nH]c2c1-c1ccccc1C(=O)C2=O,–,7.08 µM (active)
COc1ccccc1C1CN(CCNC(=O)C2=CCCC2)Cc2ccccc2O1 (stereo unspecified),34.4% (inactive),–
CC(N)(C(=O)O)c1ccc(-c2nn[nH]n2)cc1 (stereo unspecified),-9.72% (inactive),–
CSc1ccccc1N1CCN(CCCCCC(=O)NC2CCCc3ccccc32)CC1 (stereo unspecified),-25% (inactive),–
Cc1cccc(Nc2cc(C)nc(-n3nc(C)cc3C)n2)c1,-11.9% (inactive),–
COCCN1CCN(C(=O)c2sc3ncnc(NCC4CCCO4)c3c2C)CC1 (stereo unspecified),2.02% (inactive),–
CCCc1nc(SCC(=O)N2CCCC2)c2c(=O)n(C)c(=O)n(C)c2n1,-3.3% (inactive),–
Cc1cnc(C(=O)N2CCOc3ccc(CN4CCCC(C(=O)c5cccnc5)C4)cc3C2)[nH]1 (stereo unspecified),-28.1% (inactive),–
Cc1cc(=O)[nH]c(SCc2ccc(Cl)cc2)n1,2.53% (inactive),–
O=S(=O)(NCC(c1ccccc1)N1CCc2ccccc21)c1ccccc1 (stereo unspecified),-18% (inactive),–
CCOC(=O)c1cc2c(=O)n3ccccc3nc2n(CCCOC)c1=NC(=O)C(C)Oc1ccccc1 (stereo unspecified),13.7% (inactive),–

# Source: PubChem BioAssay AID1159524 (National Center for Advancing Translational Sciences (NCATS), 2015)
